Source: PubChem
Shown are actives, neighbours in structure and some others; about 15% of the full set was active somewhere.
Pf growth 96h: P. falciparum growth inhibition at 96 hours. 320,000 compounds, 6.9% hits. P. falciparum luciferase reporter growth, 96 h. Potency, µM (top dose mostly 28.7 µM), without a hit: at the top dose activity change, negative = inhibition, most hits filed as inhibitors; further: potency means the concentration at half of the fitted maximal effect; on the % scale 0 is the no-effect control and ±100 the full control effect
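Erythrocytes infected with luciferase-expressing P. falciparum were dispensed at 2% hematocrit and 0.05% parasitemia (final), then incubated with compounds 96 hours at 37 C in 5% CO2. Luminescence after detection reagent addition reported growth.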
HCV inh: inhibitors of hepatitis C virus infection | Huh7.5.1 HCVcc-Cre infection, luciferase reporter, 44 h | AID 651820 | 340,000 compounds, 3.4% hits | Potency, µM (series often up to 41.8 µM), without a hit: at the highest dose activity change, negative = inhibition, most hits filed as inhibitors; further: potency means the concentration at half of the fitted maximal effect; on the % scale 0 is the no-effect control and ±100 the full control effect
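Seed cells (1,000/well) for 4 h; treat with compound and infect with HCVcc-Cre, moi about 0.5. Incubate 44 h, then detect luciferase activity.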
Sm TGR block: inhibitors of Schistosoma mansoni thioredoxin glutathione reductase. AID 485364. 360,000 compounds, 3% hits. purified TGR, DTNB reduction, TNB absorbance 405 nm. Potency, µM (doses to about 114 µM), without a hit: at the highest dose activity change, negative = inhibition, most hits filed as inhibitors; further: potency means the concentration at half of the fitted maximal effect; on the % scale 0 is the no-effect control and ±100 the full control effect; nearly all actives have a fitted effect of over 60% in size
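Kinetic colorimetric format: TGR-catalysed, NADPH-driven DTNB reduction monitored via TNB absorbance. Enzyme dispensed at 20 nM; compound exposure 15 min at room temperature before reaction start.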
HCMV antiviral: inhibitors of human cytomegalovirus | 410,000 compounds, 4.5% hits | activity change, negative = inhibition, % at 57.5 µM | HFF cells, HCMV-luciferase reporter, 72 h; stronger effect = lower value; in the data active means activity change below about -60%; inconclusive means no clear call, values can overlap the other calls; inactive means above about -39%; further: on the % scale 0 is the no-effect control and ±100 the full control effect
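Cell-based, HFFs, 1000 cells/well, 16 h 37C; cpds in DMSO + HCMV-luc, MOI 1 PFU/cell; 72 h 37C; OneGlo luminescence after 5 min RT; norm. to buffer vs Salinomycin 10uM.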
SARS PLpro yeast: SARS-CoV PLP inhibition in yeast; S. cerevisiae expressing SARS-CoV PLpro, growth rescue; Potency, µM (highest dose often 32.9 µM), inactives show top-dose activity, positive = growth rescue, usual class: activators; 330,000 compounds, 0.19% hits; calls by dose curve; further: potency means the concentration at half of the fitted maximal effect; 0% is about no effect; nearly all actives have a fitted effect of over 55% in size
Pf growth 48h: P. falciparum growth inhibition at 48 hours (one generation); P. falciparum luciferase growth in erythrocytes, 48 h; Potency, µM (doses to about 28.7 µM), for the others: top-dose activity change, negative = inhibition, usual class: inhibitors; 310,000 compounds, 5.9% hits; further: potency means the concentration at half of the fitted maximal effect; on the % scale 0 is the no-effect control and ±100 the full control effect
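Growth was read as firefly luciferase luminescence after a 48 h, 37 C, 5% CO2 exposure of compounds to reporter-bearing P. falciparum cultures (0.1% parasitemia, 2% hematocrit final) in Albumax-supplemented RPMI 1640.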
* hit, by the source's call; ? = inconclusive; . = no result given. Unless noted, the call rests on the fitted dose curve; in most records, active means well fitted curve in the direction sought with a large enough effect; inconclusive means small, poorly fitted or top-dose-only effect, or another doubt; inactive means no such curve, though single readings can be large; an effect the other way counts as inactive or inconclusive.

SMILES	Pf growth 96h	HCV inh	Sm TGR block	HCMV antiviral	SARS PLpro yeast	Pf growth 48h
COc1cccc(NC(=S)NC(=O)c2cncc(Br)c2)c1	.	-21%	.	42	.	.
Cc1ccc(N(CC(O)Cn2c3ccccc3c3ccccc32)S(=O)(=O)c2ccc(F)cc2)cc1 (configuration not stated)	.	.	-9%	-92*	.	.
COCCNC(=O)C1CCC(CNS(=O)(=O)c2c(C)cc(C)cc2C)CC1 (configuration not stated)	2%	13%	-10%	-15	2%	?
c1cc(CNC23CC4CC(CC(C4)C2)C3)ccn1	1.9µM*	22%	.	3	2%	12%
O=C(CS(=O)(=O)c1ccccc1)CS(=O)(=O)c1ccccc1	.	.	.	66	.	.
O=C(NCc1ccncc1)c1ccc(N2CCCC2)c([N+](=O)[O-])c1	-17%	-27%	9%	-62*	0%	17%
Cc1ccc(C2CC(=O)C=C(NCc3ccccc3)C2)cc1 (configuration not stated)	11%	-23%	-15%	-13	0%	3%
CCOC(=O)C1CCN(C(=O)C2CCN(c3nnc(-n4cccc4)s3)CC2)CC1	-28%	-2%	-7%	-2	-4%	?
N=c1c2c(n(Cc3ccc([N+](=O)[O-])cc3)c3c1CCC3)CCCC2	10µM*	-8%	-4%	-86*	0%	?
Cc1ccc2nc(NC(=O)CSc3nccn3Cc3ccc(Cl)cc3)sc2c1	.	.	1%	-11	.	.
C=CCN(Cc1ccco1)S(=O)(=O)c1ccc(Cl)cc1	41%	-9%	-19%	2	?	1%
CN(C)CC(CCCCC(CN(C)C)C(=O)c1ccccc1)C(=O)c1ccccc1 (configuration not stated)	?	8.9µM*	-17%	?	0%	?
Nc1nnc(CC(=O)N/N=C\c2cc([N+](=O)[O-])ccc2O)s1	10µM*	10%	-1%	-37	-4%	12%
CCn1c(CC(=O)Nc2ccccc2F)nnc1SCC(=O)NC1=NCCS1	.	.	.	-16	.	.
CCn1c(=O)c(C(=O)NCCN2CCCCC2)c(O)c2ccccc21	0%	?	18%	61	0%	8.3µM*
Nc1nc(C2CC2)c(Sc2sc(N)nc2C2CC2)s1	?	-7%	4%	-72*	7%	27%
COc1ccc(CC(=O)Nc2ccc(N3CCCC3)c(C)c2)cc1	?	-24%	50µM*	-22	-3%	?
Cc1c(Cc2ccccc2)sc(NC(=O)c2ccco2)c1C(N)=O	3%	?	-16%	?	-84%	8%
CC(=O)Nc1ccc(S(=O)(=O)NCC(=O)Nc2ccc3c(c2)OCO3)cc1	.	-14%	.	9	6%	.
CCOc1ccc(CC(=O)Nc2sc(Cc3ccccc3)c(C)c2C(N)=O)cc1OCC	9.3µM*	-16%	-13%	-1	-9%	?
COc1ccc(CCn2c(=N)c(C(=O)NCCN3CCOCC3)cc3c(=O)n4cccc(C)c4nc32)cc1OC	0.41µM*	?	3%	-95*	4%	0.74µM*
CCCNC(=O)c1ccc(N2CCC3(CC2)CC(c2ccccc2)=NO3)c(NC(=O)c2cccc(C)c2)c1	1.9µM*	-2%	0%	-35	9%	8.3µM*
CC(=O)c1cccc(NC(=O)NCCS(C)=O)c1 (configuration not stated)	17%	6%	3%	28	-2%	11%
COc1ccc(C2/C(=C(/O)c3ccc(Br)cc3)C(=O)C(=O)N2C)cc1OC (configuration not stated)	?	16%	0%	10	10%	18%
COc1ccc(NC(=O)CCc2c(C)nn(-c3ccc(N4CCCC4)nn3)c2C)cc1Cl	.	.	1%	70	.	.
O=C(c1cc2nc(-c3ccco3)cc(C(F)(F)F)n2n1)N1CCc2ccccc2C1	?	?	50µM*	-38	-3%	3%
Cc1ccc2oc(C(=O)N(C)CCC(O)c3ccccc3)c(C)c2c1 (configuration not stated)	?	8%	-13%	21	-1%	0%
